Measurements: PubChem BioAssay
Active and inactive are the calls of the source.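 How the source made its calls: active means z-score of at least 1.8 in each of two replicates, scored against plate mean and spread of sample wells; inactive means the rest.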

Experiment: viability rescue of complex I mutant cybrids, primary screen, cell-based, galactose medium, ATP luminescence (AID 1645843);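 further: positive z means more ATP and so rescue of galactose-driven cybrid death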
Details: complex I mutant cybrid cells, 72 h, hits give high values
For `CC1CCc2c(sc3ncn(Cc4noc(C(C)C)n4)c(=O)c23)C1` (configuration not stated), the z-score was -0.525 (inactive).
For `COc1cccc(-n2cc(-c3ccnc(N(C)Cc4cccnc4)n3)cn2)c1`, the z-score was 0.62 (inactive).
For `Cc1nsc(NC(=O)NCc2cc(Cl)ccc2Cl)n1`, the z-score was -1.1 (inactive).
For `CCCCCN1C(=O)C2(CCN(C(=O)N3CCCC3)CC2)Nc2ccccc21`, the z-score was -1.2 (inactive).
With `N#Cc1ccc(C(=O)N2CCNC(=O)C2Cc2ccccc2)cc1` (configuration not stated) the z-score was -0.47 (inactive).
With `COc1ccc(-c2ccc3cc(Cl)ccc3n2)c(OC)c1` the z-score was 1.15 (inactive).
With `CC(C)CN1CCN(Cc2ccco2)C(CCO)C1` (configuration not stated) the z-score was -0.595 (inactive).
For `CCC(C)(C)NCc1c(C)cc(C)c(CO)c1C`, the z-score was -0.525 (inactive).
With `C=C1C2(C(=O)N3CCCC(COC)C3)CCC(C2)C1(C)C` (configuration not stated) the z-score was -0.525 (inactive).
In the case of `CC(C)(C)c1cn(C2CCN(C(=O)CC3CCCCCC3)CC2)nn1`, the z-score is reported as -0.225 (inactive).
For `Cc1nsc(NC(=O)N2CCC(C(=O)N3CCCC3)CC2)n1`, the z-score was -0.375 (inactive).
In the case of `CC1(C(=O)N2CCC(n3cc(C(C)(C)C)nn3)CC2)CCCO1` (configuration not stated), the z-score is reported as -0.79 (inactive).
In the case of `Cc1cccc2c(C(=O)N(C)C(C)C)cc(-c3cnc(C(C)(C)C)nc3)nc12`, the z-score is reported as 2.35 (active).
In the case of `O=C(C1CCCCCC1)N1CCCC(Cn2cc(-c3ccccn3)nn2)C1` (configuration not stated), the z-score is reported as -0.33 (inactive).
With `CCC1(CNC(=O)Nc2nc(C)ns2)CCC1` the z-score was 1.42 (inactive).
With `Cc1nsc(NC(=O)N2CCCN(c3ccccc3)CC2)n1` the z-score was -0.19 (inactive).
In the case of `CCOC(=O)c1ccc(N2CCC(c3ccccc3F)C2)nc1` (configuration not stated), the z-score is reported as -0.015 (inactive).
